The panel holds about 83,000 compounds, 20% with a hit somewhere; the sample as a whole holds those more often.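 Each cell line was grown in a 96-well plate and treated with one concentration of compound for 48 hours. Values below 10 were considered active.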 Values without a mark were called inactive. Active and inactive are the calls of the source.
Each molecule was assayed on MDA-MB-468 breast (assay: NCI-60 one-dose screen, 48 h (100 = growth as untreated, 0 = no growth, -100 = all killed)). Conditions: 10 µM unless noted.

| Compound | growth |
| --- | --- |
| COc1ccc(/C=C2\SC(=Nc3ccccc3)NC2=O)cc1 | -84.8% (active) |
| O=C(/C=C/c1ccccc1)n1c(-c2ccc(Cl)cc2)nc2ccccc21 | -6.61% (active) |
| O=C1Nc2ccccc2/C1=C/c1cccs1 | -20.2% (active) |
| CCCCCN1C=C/C(=C\C(=O)N(C)c2ccc(OC(F)(F)F)cc2)c2ccccc21 | 80.4% |
| O=[N+]([O-])c1ccc(Oc2ccccc2Cl)c([N+](=O)[O-])c1 | 64.2% |
| CNC(=O)c1ccccc1Nc1nc(Nc2cc(OC)c(OC)c(OC)c2)ncc1Br | -46.6% (active) |
| CCCC(=O)Oc1ccc2ccccc2c1 | 94% |
| CCOC(=O)CCC[P+](c1ccccc1)(c1ccccc1)c1ccccc1 | 6.56% (active) |
| COc1ccc2[nH]c(-c3ccccc3)c(C=C(C#N)C#N)c2c1 | -4.84% (active) |
| NC1C2CCC1CN(c1cnc(C(=O)Nc3cc(F)cc4cccnc34)cn1)C2 (stereo unspecified) | -4.02% (active) |
| CC(=O)c1cc(C(=O)N2c3ccccc3Sc3ccccc32)n2ccc3ccccc3c12 | 43.4% |
| Cc1nc(N)[nH]c(=O)c1C | 103% |
| COc1ccccc1CNCCCN1C(=O)c2ccc3c4c(ccc(c24)C1=O)C(=O)N(CCCNCc1ccccc1OC)C3=O | -96.6% (active) |
| COc1cnc2c(c1)C(=O)c1c-2n(CCCN2CCN(C)CC2)c(=O)c2cc(Cl)ccc12 | 54.2% |
| Fc1ccc(-c2cc3nc(C(Cl)Cl)nc(-c4ccc(F)cc4)n3n2)cc1 | -63.6% (active) |
| Cc1cc(OC(=O)c2ccc([N+](=O)[O-])cc2)nc2[nH]c(=O)sc12 | 100% |
